Measurements published in PubChem BioAssay (NCATS).
Where “and” joins values, the source holds several entries; their conditions need not be identical. Identical values can stand only once. Inconclusive results are not listed. More than one record can exist for a structure, and the calls need not agree. Calls of active or inactive are those of the source. Calls follow the shape of the dose curve; as a rule, active = well fitted curve in the direction sought with a large enough effect; inconclusive = small, poorly fitted or top-dose-only effect, or another doubt; inactive = no such curve, though single readings can be large; an effect the other way counts as inactive or inconclusive.

Assays:
[1] = biological target: Metallo-beta-lactamase type 2 (Klebsiella pneumoniae) (UniProt C7C422); test: qHTS to identify inhibitors of the New Delhi Metallo-beta-lactamase (NDM): assay validation screen against the NCATS LOPAC Collection (AID 1794843); conditions: NDM-1 enzyme, nitrocefin hydrolysis, absorbance 485 nm; series mostly up to 38.4 µM;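 also: nitrocefin turnover by NDM-1 measured as 485 nm absorbance at plateau; % is scaled to controls: 0 for no effect and ±100 for the full control effect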
How it was run: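 Enzyme 2 nM final, 50 mM HEPES pH 7.0, 1 uM ZnSO4, 0.01% Tween20; cpds in DMSO, preincub w/ enzyme; + nitrocefin (50 uM stock); A485 at plateau; no-enzyme column as blank.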

[2] = biological target: Glutathione peroxidase 1 (Homo sapiens) (UniProt P07203); test: Primary qHTS Assay for Inhibitors of Recombinant Selenoprotein Glutathione Peroxidase 1 (GPX1) (AID 1845191); conditions: recombinant GPX1, GR-coupled NADPH fluorescence, 15 min; series mostly up to 48.8 µM; also: nearly all actives have a fitted effect of over 65% in size; also: potency is read from the fitted curve at half-maximal effect; as to activity, negative = inhibition: % is scaled to controls: 0 for no effect and ±100 for the full control effect
How it was run: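 10 nM GPX1 + cpd, 30 min RT; start w/ 1 mM GSH, 0.5 mM cumene hydroperoxide, 0.5 mM NADPH, 100 nM GR, 0.01% BSA; buffer 50 mM Tris-HCl pH 7.5, 2 mM EDTA, 150 mM NaCl; Fl 340/450, 0 & 15 min.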

[3] = biological target: Phospholipid hydroperoxide glutathione peroxidase GPX4 (Homo sapiens) (UniProt P36969); test: Primary qHTS Assay for Inhibitors of Recombinant Selenoprotein Glutathione Peroxidase 4 (GPX4) (AID 1845192); conditions: recombinant GPX4, GR-coupled NADPH fluorescence, 15 min; series mostly up to 50 µM; also: nearly all actives have a fitted effect of over 65% in size; also: potency is read from the fitted curve at half-maximal effect; as to activity change, negative = inhibition: % is scaled to controls: 0 for no effect and ±100 for the full control effect
How it was run: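 NADPH consumption, followed by fluorescence at 340/450 nm between 0 and 15 min, reports GPX4 activity via coupled glutathione reductase (100 nM). Enzyme 200 nM was pre-exposed to compound 30 min; 0.5 mM cumene hydroperoxide and 1 mM GSH served as substrates.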

[4] = biological target: Luciferin 4-monooxygenase (Photinus pyralis) (UniProt P08659); test: Primary firefly luciferase (FLuc) qHTS assay for identification of artifact compounds. (AID 1845220); conditions: purified firefly luciferase, luminescence, 5 min; series mostly up to 54.1 µM; also: nearly all actives have a fitted effect of over 60% in size;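 as to activity change, negative = inhibition: plate controls were DMSO vehicle for no effect and no enzyme for full effect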
How it was run: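 Cell-free, 1536-well qHTS. Buffer pH 7.6 with 0.01% Tween-20 and 0.05% BSA; 10 uM D-luciferin, 10 uM ATP; 10 nM P. pyralis luciferase; luminescence after 5 min.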

[5] = Primary fluorescence-based thiol-reactive (MSTI) qHTS assay for identification of artifact compounds. (AID 1845221); conditions: MSTI thiol-reactivity probe, 1 h; series mostly up to 53.8 µM; also: nearly all actives have a fitted effect of over 65% in size; also: potency is read from the fitted curve at half-maximal effect;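 as to activity change, negative = thiol reactive: thiol-reactive compounds lower the probe fluorescence signal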
How it was run: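 One-hour, room-temperature, dark incubation of compound with 4 uM MSTI in PBS (pH 7.4, 2% DMSO) precedes a fluorescence read at 525 nm excitation, 598 nm emission; Hill-equation fitting yields concentration-response values.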

[6] = tested on: Nanoluciferase (engineered Oplophorus gracilirostris luciferase); test: Primary Nanoluciferase (NLuc) qHTS assay for identification of artifact compounds. (AID 1845222); conditions: NLuc-conditioned medium, Nano-Glo luminescence, 5 min; series mostly up to 54.1 µM;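 also: 0% = DMSO and -100% = no enzyme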
How it was run: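 Compounds are pinned into diluted (1:55) conditioned medium of NLuc-expressing S16 cells and held 15 min at room temperature protected from light. Nano-Glo substrate follows, and luminescence is read 5 min later.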

[7] = Quantitative High-Throughput drug screen in 47 multiple myeloma cell lines against the NCATS MIPE library collection: Delta47_JCRB cell viability assay (AID 1918925; also: nearly all actives have a fitted effect of over 45% in size; also: potency is read from the fitted curve at half-maximal effect); conditions: Delta47 myeloma viability, CellTiter-Glo ATP, 48 h; series mostly up to 45.8 µM
How it was run: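 Relative luminescence from CellTiter-Glo served as the viability signal, referenced to DMSO-treated (100%) and cell-free medium (0%) controls. Treatment lasted 48 hours at 37C with 500 cells per well.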

[8] = Quantitative High-Throughput drug screen in 47 multiple myeloma cell lines against the NCATS MIPE library collection: FR4_PLB cell viability assay (AID 1918924; also: nearly all actives have a fitted effect of over 35% in size; also: potency is read from the fitted curve at half-maximal effect); conditions: FR4_PLB myeloma cells viability, CellTiter-Glo ATP, 48 h; series mostly up to 45.8 µM
How it was run: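 Primary qHTS used for cherry-picking: cells at 500/well, library compounds for 48 h (37C, 5% CO2), luminescent ATP assay.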

[9] = Primary redox qHTS assay for identification of artifact compounds. (AID 1845223); conditions: Amplex Red/HRP redox cycling with DTT, fluorescence; series mostly up to 53.8 µM;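 also: 0% = DMSO and 100% = reference compound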
How it was run: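 Amplex Red (25 uM) and HRP (250 mU/mL) in HBSS, with compounds for 15 min, then 250 uM DTT for 30 min, room temperature, dark. Fluorescence 525/598 nm read; normalized to DMSO and 10 uM DA3003; Hill fit.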

[10] = HepG2 viability counterscreen (readout 1: protease activity) against the NCATS DSHEA and TCM libraries (AID 1794841); conditions: qHTS concentration series; series mostly up to 27.3 µM;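 also: cells exposed to compounds for about 24 h before the protease read; 0% is about no effect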
Description: Assay Development and Screening Technology Laboratory (ADST)
National Center for Advancing Translational Sciences (NCATS), Rockville, MD
National Institute of Health (NIH), Bethesda, Maryland
Dietary Supplements and Natural Products have minor oversight of their safety and efficacy. We assembled a collection of Dietary Supplements and Natural Products (DSNP) as well as Traditional Chinese Medicinal (TCM) Plant extracts, which were screened against an in vitro panel of assays, including a liver cytochrome p450 enzyme panel, CAR/PXR signaling pathways, and P-gp transporter assays, to assess their activity. This pipeline facilitated the interrogation of Natural Product-Drug Interaction (NaPDI) through prominent metabolizing pathways. […] Overall, we highlight four significant bioactivity profiles (measured by p-values) as examples of this prediction. […]
7; Read 1; Fluorescence; EnVision plate reader excitation 380 nm, emission 510 nm. […]
11; Read 2; Luminescence; ViewLux plate reader. […]
7. After incubation, plates were read for fluorescence intensity (Ex/Em = 380 nm/510 nm) on an EnVision detector (PerkinElmer, Shelton, Connecticut).
8. Once the detection for fluorescence was completed, plates were dispensed with 3 uL of CellTiter-Glo (Promega, Madison, WI). […]
11. Plates were then read for luminescence intensity on a ViewLux detector. […]

Phospholipid hydroperoxide glutathione peroxidase GPX4 (Homo sapiens), sequence (P36969 whole entry, looked up): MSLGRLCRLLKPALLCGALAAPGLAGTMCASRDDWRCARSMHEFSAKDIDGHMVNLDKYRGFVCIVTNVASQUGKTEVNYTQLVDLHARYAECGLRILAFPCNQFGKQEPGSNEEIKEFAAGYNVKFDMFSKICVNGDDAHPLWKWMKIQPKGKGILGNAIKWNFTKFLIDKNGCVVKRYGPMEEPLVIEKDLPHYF
Glutathione peroxidase 1 (Homo sapiens), sequence (P07203 whole entry, looked up): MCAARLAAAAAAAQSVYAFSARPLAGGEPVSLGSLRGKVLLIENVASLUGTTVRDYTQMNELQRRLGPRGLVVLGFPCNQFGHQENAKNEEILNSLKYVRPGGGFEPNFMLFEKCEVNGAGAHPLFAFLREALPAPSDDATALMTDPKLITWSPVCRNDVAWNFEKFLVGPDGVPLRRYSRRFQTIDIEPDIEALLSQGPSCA
Metallo-beta-lactamase type 2 (Klebsiella pneumoniae), sequence (C7C422 whole entry, looked up): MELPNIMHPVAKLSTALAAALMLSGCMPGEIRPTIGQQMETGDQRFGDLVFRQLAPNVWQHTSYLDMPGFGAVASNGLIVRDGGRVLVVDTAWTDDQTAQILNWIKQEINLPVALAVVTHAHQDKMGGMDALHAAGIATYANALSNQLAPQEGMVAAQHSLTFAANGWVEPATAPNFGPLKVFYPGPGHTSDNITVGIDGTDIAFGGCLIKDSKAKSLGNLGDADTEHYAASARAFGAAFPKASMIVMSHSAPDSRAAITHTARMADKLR

O=C(O)CCc1ccc(NCc2cccc(Oc3ccccc3)c2)cc1
inactive: outcome [1] | Potency [2] | Potency [3] | Potency [4] | outcome [6] | Potency [7]
active: Potency [5] 1.68 µM

CCc1cncnc1N1CCN(Cc2nc3ccc(C(F)(F)F)cc3[nH]2)CC1
inactive: outcome [1] | Potency [2] | Potency [3] | Potency [4] | Potency [5] | outcome [6]
active: Potency [7] 13.2 µM

CCN(CC)CCCC(C)Nc1ccnc2cc(Cl)ccc12 (stereo not drawn)
inactive: outcome [1] | Potency [2] | Potency [3] | activity change, negative = inhibition [4] -3.19% [at 11.6 µM] | activity change, negative = thiol reactive [5] -0.305% [at 11.5 µM] | activity, negative = inhibition [6] 2.98% [at 11.6 µM] | Potency [8] | Potency [7]

NNCCc1ccccc1
inactive: outcome [1] | Potency [2] | Potency [3] | Potency [7]

OC(CCN1CCCCC1)(c1ccccc1)C1CC2C=CC1C2 (stereo not drawn)
inactive: outcome [1] | Potency [2] | Potency [3] | Potency [8] | Potency [7]

CC(C)(Sc1ccc(CCN(CCCCC2CCCCC2)C(=O)NC2CCCCC2)cc1)C(=O)O
inactive: outcome [1] | Potency [2] | Potency [4] | Potency [5] | outcome [6] | outcome [9]
inactive and 6.4 µM (active): Potency [3]

Cc1oncc1C(=O)Nc1ccc(C(F)(F)F)cc1
inactive: outcome [1] | Potency [2] | Potency [3]

NCCCC(N)(C(=O)O)C(F)F (stereo not drawn)
active: Potency [8] 16.6 µM
inactive: outcome [1] | Potency [2] | Potency [3]

C1COC(NC(C2CC2)C2CC2)=N1
inactive: outcome [1] | Potency [2] | Potency [3]

CC(C)(C)NCC(O)c1ccc(O)c(CO)c1 (stereo not drawn)
inactive: outcome [1] | Potency [2] | Potency [3] | Potency [8] | Potency [7]

Nc1ccc(S(=O)(=O)Nc2ccnn2-c2ccccc2)cc1
inactive: outcome [1] | Potency [2] | Potency [3] | Potency [7]

O=c1n(CCCN2CCN(c3cccc(Cl)c3)CC2)nc2ccccn12
inactive: outcome [1] | Potency [2] | Potency [3] | Potency [7]

c1ccc([C@H]2CN3CCSC3=N2)cc1
inactive: outcome [1] | Potency [2] | Potency [3] | Potency [8]

N=c1nc(N2CCCCC2)cc(N)n1O
inactive: outcome [1] | Potency [2] | Potency [3] | Potency [8]

CCn1cc(C(=O)O)c(=O)c2cc(F)c(N3CCNC(C)C3)c(F)c21 (stereo not drawn)
inactive: outcome [1] | Potency [2] | Potency [3] | Potency [8]

CCOC(=O)C1=C[C@]2(CC)CCCN3CCc4c(n1c1ccccc41)[C@@H]32
active: Potency [2] 12.8 µM | Potency [8] 20.9 µM | Potency [7] 10.5 µM
inactive: outcome [1] | Potency [3]

NC(=O)c1cnccn1
inactive: outcome [10] | outcome [1] | Potency [2] | Potency [3] | Potency [8] | Potency [7]

Cc1ccccc1C(OCCN(C)C)c1ccccc1 (stereo not drawn)
inactive: outcome [1] | Potency [2] | Potency [3] | Potency [8]

O=C1CCC(N2C(=O)c3ccccc3C2=O)C(=O)N1 (stereo not drawn)
inactive: outcome [1] | Potency [2] | Potency [3] | Potency [8] | Potency [7]

Nc1nc2c(ncn2COCCO)c(=O)[nH]1
inactive: outcome [1] | Potency [2] | Potency [3] | Potency [8]

CNC[C@H](O)c1cccc(O)c1
inactive: outcome [1] | Potency [2] | Potency [3] | Potency [8] | Potency [7]

Cn1cnc([N+](=O)[O-])c1Sc1ncnc2nc[nH]c12
inactive: outcome [1] | Potency [2] | Potency [3]

CC(C)NCC(O)COc1ccc(COCCOC(C)C)cc1 (stereo not drawn)
inactive: outcome [1] | Potency [2] | Potency [3]

O=C(O)COCCN1CCN(C(c2ccccc2)c2ccc(Cl)cc2)CC1 (stereo not drawn)
inactive: outcome [1] | Potency [2] | Potency [3] | Potency [8]

CS(=O)(=O)c1cccc(CNc2nc(Nc3ccc4c(c3)CCC(=O)N4)ncc2C(F)(F)F)c1
inactive: outcome [1] | Potency [2] | Potency [3] | Potency [4] | Potency [5] | outcome [6]
active: Potency [7] 18.7 µM

N[C@@H]1CONC1=O
inactive: outcome [1] | Potency [2] | Potency [3] | Potency [8] | Potency [7]

OC(CN1CCC(Cc2ccc(F)cc2)CC1)c1ccc(Cl)cc1 (stereo not drawn)
inactive: outcome [1] | Potency [2] | Potency [3] | Potency [8] | Potency [7]

NCCc1ccc(O)c(O)c1
inactive: outcome [1] | Potency [2] | Potency [3]

O=C(Nc1nc2ccccc2n1CCN1CCOCC1)c1cccc([N+](=O)[O-])c1
inactive: outcome [1] | Potency [2] | Potency [3]

O=c1[nH]cnc2[nH]ncc12
inactive: outcome [1] | Potency [2] | Potency [3] | Potency [8] | Potency [7]

CCC(C)N(C)C(=O)c1cc2ccccc2c(-c2ccccc2Cl)n1 (stereo not drawn)
inactive: outcome [1] | Potency [2] | Potency [3] | Potency [8] | Potency [7]

Clc1cccc(Cl)c1NC1=NCCN1
inactive: outcome [1] | Potency [2] | Potency [3] | Potency [7]

Cc1ccc(N(CC2=NCCN2)c2cccc(O)c2)cc1
inactive: outcome [1] | Potency [2] | Potency [3] | Potency [7]
active: Potency [8] 20.9 µM

O=NN(CCCl)C(=O)NCCCl
inactive: outcome [1] | Potency [2] | Potency [3] | Potency [7]
